Compounds with a hit are over-represented: about 1.8% of the library has one in this group of screens.
NPR2 activator = human GC-B receptor activators, primary screen, HEK293 GC-B cells, cGMP TR-FRET, EC30 CNP; Atrial natriuretic peptide receptor 2 (Homo sapiens), P20594; AID 1920062, 2024; actives 0.11% (n = 370,000); 0% at EC30 CNP, 100% saturating CNP; activation, % at 10 µM;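 active means activation at 10 µM reaching about 35% in either raw or pattern-adjusted values, limit read from the data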
bovine MsrA act = bovine MsrA enzyme activators, primary screen, biochemical, absorbance, HTS. Methionine sulfoxide reductase A (Bos taurus). actives 0.3% (n = 360,000). AID 602163, 2012. activation, % at 10.6 µM. purified bovine MsrA, absorbance read-out; in the data active means activation above about 7.5%;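 further: 0% = vehicle and 100% = reference activator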
HTR2A ag = mouse Htr2a agonists via beta-arrestin recruitment, primary screen, cell-based, luminescence; activation, % at 7.6 µM; actives 0.66% (n = 360,000); 5-hydroxytryptamine receptor 2A (Mus musculus), P35363; CHO-K1 mHTR2A beta-arrestin complementation; percent of 30 µM serotonin response; AID 624169, 2012;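 active means activation above a run cutoff, the mean activation of all tested compounds plus 3 SD, cut at about 14% in these data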;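 further: 0% = plate median of compound wells and 100% = 30 µM serotonin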
GC-A act = GC-A stimulated cGMP production enhancers – HEK293 GC-A cells, cGMP TR-FRET, EC30 ANP, primary screen. 0% at EC30 ANP, 100% saturating ANP. actives 0.14% (n = 370,000). AID 1671463, 2021. activation, % at 10 µM; in the data active means activation above about 40%
MsrA inh = bovine MsrA enzyme inhibitors, primary screen, biochemical, absorbance, HTS | purified bovine MsrA, absorbance read-out | inhibition, % at 15.5 µM | actives 0.75% (n = 360,000); in the data active means inhibition above about 4.5%;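 further: 0% = vehicle wells with enzyme and 100% = reference inhibitor wells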
MsrA act confirm = bovine MsrA activators, retest, confirmation, biochemical, absorbance, HTS; purified bovine MsrA, absorbance read-out; shares compounds with bovine MsrA act; actives 12% (n = 1,000); activation, % at 10.6 µM; in the data active means activation above about 4%;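 further: enzyme coupled to thioredoxin and thioredoxin reductase with NADPH; 0% = vehicle wells and 100% = reference activator wells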
* hit, by the source's call.

Results for O=C(O)c1ccccc1C(=O)Nc1n[nH]c(=S)s1 ?
bovine MsrA act: 8.7*; HTR2A ag: 1.7; MsrA inh: 0.9; MsrA act confirm: 1.5

Results for O=c1cc(CN2CCN(C/C=C/c3ccccc3)CC2)c2cc(O)c(-c3ccccc3)cc2o1 ?
NPR2 activator: -15.1; bovine MsrA act: -0.2; HTR2A ag: -2.0; GC-A act: -11.9; MsrA inh: -0.6

How did COc1ccc(-c2[nH]ncc2N=Nc2ccccc2)cc1 do in these assays?
NPR2 activator: 11.8; bovine MsrA act: -5.2; HTR2A ag: -0.5; GC-A act: 1.8; MsrA inh: 3.1

What do the screens show for `O=C(NNC(=O)c1cc2cc3ccccc3nc2s1)c1ccc(F)cc1`?
NPR2 activator: 4.3; bovine MsrA act: -11.1; HTR2A ag: 1.6; GC-A act: -1.9; MsrA inh: 0.9

What do the screens show for `CC(=O)N1CCCN(S(=O)(=O)c2ccc3c(c2)oc(=O)n3C)CC1`?
NPR2 activator: 5.6; GC-A act: 0.5

Results for COc1ccc(/C=N/Nc2nncn2N)cc1Br ?
NPR2 activator: -3.5; bovine MsrA act: 24.7*; HTR2A ag: 6.0; GC-A act: -0.6; MsrA inh: 0.0; MsrA act confirm: 2.5

How did COc1ccccc1NC(=O)COC(=O)c1ccc([N+](=O)[O-])s1 do in these assays?
NPR2 activator: -1.0; bovine MsrA act: 33.0*; HTR2A ag: -1.3; GC-A act: -3.2; MsrA inh: 2.2; MsrA act confirm: 18.4*

What do the screens show for `O=[N+]([O-])c1ccc(N2CCN(S(=O)(=O)c3ccccc3[N+](=O)[O-])CC2)cc1NCc1cccnc1`?
NPR2 activator: -6.2; bovine MsrA act: -2.7; HTR2A ag: -0.4; GC-A act: -6.8; MsrA inh: 2.2

What do the screens show for `Cc1ccccc1C(=O)NNC(=S)NC(=O)COc1ccccc1`?
NPR2 activator: -1.3; bovine MsrA act: 12.8*; HTR2A ag: -3.3; GC-A act: -0.9; MsrA inh: 0.3; MsrA act confirm: 0.1

What do the screens show for `Cc1ccc(-c2ccc(/C=N/NC(N)=S)o2)cc1`?
NPR2 activator: -22.1; bovine MsrA act: -3.8; HTR2A ag: -3.4; GC-A act: -28.6; MsrA inh: 3.3

What do the screens show for `C[C@H]1COc2cc(Br)ccc2S(=O)(=O)N1Cc1cn(Cc2ccc(Cl)cc2)nn1`?
NPR2 activator: -0.5; GC-A act: -5.9

Results for O=C(COC(=O)c1ccc([N+](=O)[O-])s1)NNC(=O)c1ccccc1 ?
bovine MsrA act: 22.4*; HTR2A ag: 11.1; MsrA act confirm: 9.0*

Results for Cc1ccccc1Nc1nc(N)nc(COC(=O)[C@@H](NC(=O)c2ccccc2Cl)C(C)C)n1 ?
NPR2 activator: 0.2; bovine MsrA act: 8.1*; HTR2A ag: 3.7; GC-A act: 1.6; MsrA inh: -1.7; MsrA act confirm: -0.3

Results for COC(=O)C1CN(Cc2cn(Cc3ccc(Cl)cc3)nn2)CCS(=O)(=O)N1Cc1ccc(F)cc1 (stereo not given) ?
NPR2 activator: -4.6; GC-A act: -7.9

How did CCC(=O)Nc1ccc(C(=O)Nc2cccnc2)cc1 do in these assays?
NPR2 activator: -1.9; bovine MsrA act: 15.3*; HTR2A ag: 3.8; GC-A act: -3.5; MsrA inh: -0.9; MsrA act confirm: -1.4

What do the screens show for `CSC1=NCCN1S(=O)(=O)c1ccc(NC(C)=O)cc1`?
NPR2 activator: 4.3; bovine MsrA act: 21.3*; HTR2A ag: 2.8; GC-A act: -1.0; MsrA inh: -0.1; MsrA act confirm: -2.6

How did CC(C)CCN1CC(C(=O)NC(C)C)CC1=O (stereo not given) do in these assays?
bovine MsrA act: 10.9*; HTR2A ag: 0.1; MsrA inh: -1.6; MsrA act confirm: 1.3

How did CS(=O)(=O)c1ccc(C(=O)Nc2ccc(S(=O)(=O)N3CCCCC3)cc2)cc1 do in these assays?
NPR2 activator: 1.5; bovine MsrA act: 14.9*; HTR2A ag: -5.5; GC-A act: 0.6; MsrA inh: -0.3; MsrA act confirm: 0.0

What do the screens show for `O=C1CN(C(=O)COC(=O)c2ccc([N+](=O)[O-])s2)c2ccccc2N1`?
bovine MsrA act: 41.1*; HTR2A ag: -0.1; MsrA act confirm: 20.5*

What do the screens show for `COC(=O)C1CN(Cc2ccccc2)CCS(=O)(=O)N1Cc1cn(Cc2ccc(Cl)cc2)nn1` (stereo not given)?
NPR2 activator: -8.7; GC-A act: -8.3

Results for COC(=O)[C@]12C[C@H](CC(=O)NCc3ccc(C)o3)C(=O)N(Cc3cccc4ccccc34)C1=C[C@H](C1CCCC1)O[C@@H]2C ?
NPR2 activator: -4.4; GC-A act: -2.4

What do the screens show for `O=C(NCc1ccccc1)Nc1cccn(Cc2ccc(Cl)cc2)c1=O`?
NPR2 activator: 2.0; bovine MsrA act: -5.5; HTR2A ag: -6.0; GC-A act: -1.7; MsrA inh: 0.1

What do the screens show for `Cn1c(=O)c2nc(SCCO)n(C)c2n(C)c1=O`?
NPR2 activator: 0.4; bovine MsrA act: 8.4*; HTR2A ag: 2.9; GC-A act: -0.6; MsrA inh: 0.8; MsrA act confirm: -3.0

What do the screens show for `O=C(NCc1cccnc1)C(=O)NCC1OCCN1S(=O)(=O)c1ccc(F)cc1` (stereo not given)?
NPR2 activator: 5.9; bovine MsrA act: 8.4*; HTR2A ag: 2.0; GC-A act: 4.9; MsrA inh: -0.8; MsrA act confirm: 1.5

Results for COc1cccc(-c2nnc(SCC(=O)OC(C)C)n2-c2ccc(Cl)cc2)c1 ?
NPR2 activator: -29.2; GC-A act: -30.9

How did CCOC(=O)c1cc2nc(OCC)nc(OCC)c2[nH]1 do in these assays?
NPR2 activator: 3.4; bovine MsrA act: 8.7*; HTR2A ag: 2.5; GC-A act: 1.6; MsrA inh: 1.1; MsrA act confirm: -1.3

Results for N/C(=N\C(=O)OCc1ccccc1)N(CC#CC1=CCCCC1)CC1CC1 ?
NPR2 activator: 7.1; GC-A act: -2.2

Results for C=CCN1C(=O)[C@H](CC(=O)N2CCN(C(=O)C3CC3)CC2)[C@@]2(C(=O)OCC)CCCC=C12 ?
NPR2 activator: -2.1; GC-A act: -2.5

What do the screens show for `C/C(CC(=O)NC12CC3CC(CC(C3)C1)C2)=N\NC(=O)c1cnccn1`?
NPR2 activator: 2.2; bovine MsrA act: 14.5*; HTR2A ag: 5.8; GC-A act: -3.9; MsrA inh: 0.8; MsrA act confirm: -0.8

What do the screens show for `CCN(CC)CCSc1nc2c([nH]1)c(=S)n(C)c(=O)n2C`?
NPR2 activator: 2.4; bovine MsrA act: -1.1; HTR2A ag: -5.0; GC-A act: 2.3; MsrA inh: 1.4

High-throughput results from PubChem.
